# ± gives the standard deviation of the averaged measurements.
# How the values were obtained:
# [1] = system: DLD1; assay: cell viability (CellTiter-Glo) relative to plate median (fraction of plate median); higher = more viable cells; conditions: 5 µM; treatment time 24 h; reporter: 7TFP
# Procedure, shortened: (§1)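 Colorectal cancer cell lines stably carrying lentiviral TCF/Wnt firefly luciferase reporters (7TFP or TCF4/Wnt) were plated in 384-well plates and, 24 h later, given library compounds at a final 5 µM for 24 h. Firefly luciferase or CellTiterGlo luminescence was read on parallel plates with a Tecan F500 reader. Each well's signal was normalised to the plate median in webcellHTS2 (additive, without log transformation). Values are the mean of two independent replicates.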
# [2] = system: HCT116; assay: as above; conditions: 5 µM; treatment time 24 h; reporter: TCF4/Wnt
# Procedure, shortened: as §1
# [3] = system: SW480; assay: as above; conditions: 5 µM; treatment time 24 h; reporter: 7TFP
# Procedure, shortened: as §1
# [4] = system: DLD1; assay: TCF/Wnt firefly luciferase reporter signal relative to plate median (fraction of plate median); higher = higher Wnt reporter signal; conditions: 5 µM; treatment time 24 h; reporter: 7TFP
# Procedure, shortened: as §1
# [5] = system: SW480; assay: as above; conditions: 5 µM; treatment time 24 h; reporter: 7TFP
# Procedure, shortened: as §1
# [6] = system: DLD1; assay: cell viability (CellTiter-Glo) relative to plate median (fraction of plate median); higher = more viable cells; conditions: 10 µM, treatment time 24 h
# Procedure, shortened: (§2)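 In 384-well plates, colorectal cancer lines with stable lentiviral 7TFP or TCF4/Wnt firefly luciferase reporters were seeded and, 24 h later, given kinase inhibitor library compounds at a final 10 µM for 24 h. A Tecan F500 reader measured firefly luciferase on one plate and CellTiterGlo on a parallel plate. Reported figures are two-replicate means of well signals normalised to the plate median, computed additively in webcellHTS2 without log transformation.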
# [7] = system: HCT116; assay: as above; conditions: 10 µM; treatment time 24 h; reporter: TCF4/Wnt
# Procedure, shortened: as §2
# [8] = system: SW480; assay: as above; conditions: 10 µM; treatment time 24 h; reporter: 7TFP
# Procedure, shortened: as §2
# [9] = system: DLD1; assay: TCF/Wnt firefly luciferase reporter signal relative to plate median (fraction of plate median); higher = higher Wnt reporter signal; conditions: 10 µM, treatment time 24 h
# Procedure, shortened: as §2
# [10] = system: HCT116; assay: as above; conditions: 10 µM; treatment time 24 h; reporter: TCF4/Wnt
# Procedure, shortened: as §2
# [11] = system: SW480; assay: as above; conditions: 10 µM; treatment time 24 h; reporter: 7TFP
# Procedure, shortened: as §2
smiles,measurement,setting,value
Nc1ccc([As](=O)(O)O)cc1,cell viability,[1],1.01 ± 0.021
same,cell viability,[2],1.09 ± 0.092
same,cell viability,[3],0.941 ± 0.04
same,TCF/Wnt firefly luciferase reporter signal,[4],0.976 ± 0.063
same,TCF/Wnt firefly luciferase reporter signal,[5],0.962 ± 0.028
O=c1[nH]c2ccc(Cl)cc2c(N[C@@H]2CN3CCC2CC3)c1-c1nc2ccccc2[nH]1,cell viability,[6]; reporter: 7TFP,1.004 ± 0.0092
same,cell viability,[6]; reporter: TCF4/Wnt,1.06 ± 0.05
same,cell viability,[7],0.521 ± 0.25
same,cell viability,[8],0.992 ± 0.025
same,TCF/Wnt firefly luciferase reporter signal,[9]; reporter: 7TFP,2.27 ± 0.078
same,TCF/Wnt firefly luciferase reporter signal,[9]; reporter: TCF4/Wnt,2.27 ± 0.18
same,TCF/Wnt firefly luciferase reporter signal,[10],0.439 ± 0.17
same,TCF/Wnt firefly luciferase reporter signal,[11],1.8 ± 0.099
CCN1CCN(C(=O)Cc2ccc(Nc3ncc(F)c(Nc4ccc(C(=O)Nc5ccccc5Cl)cc4)n3)cc2)CC1 [Aurora A Inhibitor I],cell viability,[6]; reporter: 7TFP,0.955 ± 0.036
same,cell viability,[6]; reporter: TCF4/Wnt,1.09 ± 0.057
same,cell viability,[7],1.09 ± 0.14
same,cell viability,[8],0.927 ± 0.093
same,TCF/Wnt firefly luciferase reporter signal,[9]; reporter: 7TFP,1.16 ± 0.057
same,TCF/Wnt firefly luciferase reporter signal,[9]; reporter: TCF4/Wnt,1.16 ± 0.028
same,TCF/Wnt firefly luciferase reporter signal,[10],1.21 ± 0.071
same,TCF/Wnt firefly luciferase reporter signal,[11],1.02 ± 0.035
Cc1cccc(C)c1NC1=NCCCS1,cell viability,[1],1.04 ± 0.073
same,cell viability,[2],1.01 ± 0.036
same,cell viability,[3],0.992 ± 0.012
same,TCF/Wnt firefly luciferase reporter signal,[4],1.07 ± 0.05
same,TCF/Wnt firefly luciferase reporter signal,[5],1.02 ± 0.083
Cc1ccccc1-n1c(Cn2cnc3c(N)ncnc32)nc2cccc(C)c2c1=O,cell viability,[6]; reporter: 7TFP,1.05 ± 0.05
same,cell viability,[6]; reporter: TCF4/Wnt,0.964 ± 0.029
same,cell viability,[7],1.19 ± 0.064
same,cell viability,[8],0.947 ± 0.027
same,TCF/Wnt firefly luciferase reporter signal,[9]; reporter: 7TFP,1.02 ± 0.021
same,TCF/Wnt firefly luciferase reporter signal,[9]; reporter: TCF4/Wnt,0.941 ± 0.027
same,TCF/Wnt firefly luciferase reporter signal,[10],1.18 ± 0.057
same,TCF/Wnt firefly luciferase reporter signal,[11],0.9485 ± 0.005
C=C(C)[C@H]1CN[C@H](C(=O)O)[C@H]1CC(=O)O,cell viability,[1],0.986 ± 0.035
same,cell viability,[2],1.01 ± 0.099
same,cell viability,[3],0.97 ± 0.0042
same,TCF/Wnt firefly luciferase reporter signal,[4],0.923 ± 0.11
same,TCF/Wnt firefly luciferase reporter signal,[5],0.947 ± 0.047
CC(=O)Nc1cc([As](=O)(O)O)ccc1O,cell viability,[1],1.04 ± 0.064
same,cell viability,[2],0.994 ± 0.023
same,cell viability,[3],1.02
same,TCF/Wnt firefly luciferase reporter signal,[4],1.13 ± 0.085
same,TCF/Wnt firefly luciferase reporter signal,[5],0.973 ± 0.038
N#Cc1c(Cl)c(Cl)c(Cl)c(C#N)c1Cl,cell viability,[1],0.687 ± 0.075
same,cell viability,[2],0.465 ± 0.13
same,cell viability,[3],1.01 ± 0.052
same,TCF/Wnt firefly luciferase reporter signal,[4],0.293 ± 0.14
same,TCF/Wnt firefly luciferase reporter signal,[5],0.286 ± 0.15
Cn1cc(C2=C(c3cn(C4CCN(Cc5ccccn5)CC4)c4ccccc34)C(=O)NC2=O)c2ccccc21,cell viability,[6]; reporter: 7TFP,0.854 ± 0.016
same,cell viability,[6]; reporter: TCF4/Wnt,0.931 ± 0.059
same,cell viability,[7],1.08 ± 0.071
same,cell viability,[8],0.931 ± 0.081
same,TCF/Wnt firefly luciferase reporter signal,[9]; reporter: 7TFP,1.98 ± 0.86
same,TCF/Wnt firefly luciferase reporter signal,[9]; reporter: TCF4/Wnt,1.38 ± 0.18
same,TCF/Wnt firefly luciferase reporter signal,[10],2.9 ± 0.54
same,TCF/Wnt firefly luciferase reporter signal,[11],1.45 ± 0.17
CC(=O)O[C@@H]1[C@H]2CC[C@H]3[C@@](C)(O)[C@@H]4C[C@H](O)C(C)(C)[C@@]4(O)[C@H](O)C[C@@]13C[C@@]2(C)O,cell viability,[1],1.04 ± 0.014
same,cell viability,[2],1.105 ± 0.0071
same,cell viability,[3],1.09 ± 0.064
same,TCF/Wnt firefly luciferase reporter signal,[4],1.04 ± 0.014
same,TCF/Wnt firefly luciferase reporter signal,[5],0.984 ± 0.19
CC(C)=CCOc1c2occc2cc2ccc(=O)oc12,cell viability,[1],1.03 ± 0.086
same,cell viability,[2],0.997 ± 0.1
same,cell viability,[3],1.01 ± 0.014
same,TCF/Wnt firefly luciferase reporter signal,[4],1.12 ± 0.05
same,TCF/Wnt firefly luciferase reporter signal,[5],0.998 ± 0.16
CCC(N)C(O)c1ccc(O)c(O)c1 (configuration not stated),cell viability,[1],1.02 ± 0.055
same,cell viability,[2],1.1 ± 0.05
same,cell viability,[3],1.07 ± 0.057
same,TCF/Wnt firefly luciferase reporter signal,[4],1.03 ± 0.22
same,TCF/Wnt firefly luciferase reporter signal,[5],1.08 ± 0.071
CN1CCCCC1c1ccc(-c2cccnc2)nc1 (configuration not stated),cell viability,[1],0.963 ± 0.024
same,cell viability,[2],0.901 ± 0.12
same,cell viability,[3],1.01 ± 0.027
same,TCF/Wnt firefly luciferase reporter signal,[4],1.03 ± 0.021
same,TCF/Wnt firefly luciferase reporter signal,[5],0.983 ± 0.096
CC[C@H]1CN2CC[C@H]1C[C@@H]2[C@@H](O)c1ccnc2ccc(OC)cc12,cell viability,[1],0.997 ± 0.0042
same,cell viability,[2],1.07 ± 0.05
same,cell viability,[3],1.06 ± 0.064
same,TCF/Wnt firefly luciferase reporter signal,[4],1.08 ± 0.24
same,TCF/Wnt firefly luciferase reporter signal,[5],1.06 ± 0.071
COc1ccc([C@H]2Oc3c(I)c(OC)cc(OC)c3C[C@@H]2O)cc1OC,cell viability,[1],0.912 ± 0.011
same,cell viability,[2],0.89 ± 0.0071
same,cell viability,[3],1 ± 0.042
same,TCF/Wnt firefly luciferase reporter signal,[4],0.959 ± 0.2
same,TCF/Wnt firefly luciferase reporter signal,[5],1.07 ± 0.23
O=C1CCCN1CC#CCN1CCCC1,cell viability,[1],1.07 ± 0.092
same,cell viability,[2],1.11 ± 0.028
same,cell viability,[3],1.05 ± 0.042
same,TCF/Wnt firefly luciferase reporter signal,[4],1.01 ± 0.032
same,TCF/Wnt firefly luciferase reporter signal,[5],0.8175 ± 0.0035
CC(=O)O[C@@H]1C[C@@]2(C)[C@H](c3ccoc3)C[C@H]3O[C@]32[C@]2(C)C(=O)C(O)=C3C(C)(C)C(=O)C=C[C@]3(C)[C@@H]12,cell viability,[1],0.901 ± 0.044
same,cell viability,[2],0.824 ± 0.14
same,cell viability,[3],1.09 ± 0.12
same,TCF/Wnt firefly luciferase reporter signal,[4],0.888 ± 0.03
same,TCF/Wnt firefly luciferase reporter signal,[5],0.831 ± 0.19
C/C=C/[C@H]1O[C@@](O)([C@@H](C)[C@H](O)[C@H](C)[C@H]2OC(=O)/C(OC)=C/C(C)=C/[C@@H](C)[C@@H](O)[C@@H](CC)[C@@H](O)[C@H](C)C/C(C)=C/C=C/[C@@H]2OC)C[C@@H](O[C@H]2C[C@@H](O)[C@H](OC(N)=O)[C@@H](C)O2)[C@@H]1C [Concanamycin A],cell viability,[1],0.886 ± 0.095
same,cell viability,[2],0.998 ± 0.059
same,cell viability,[3],1.04 ± 0.035
same,TCF/Wnt firefly luciferase reporter signal,[4],0.806 ± 0.2
same,TCF/Wnt firefly luciferase reporter signal,[5],0.9 ± 0.12
CC1=C2[C@H]3OC(=O)[C@@H](C)[C@@H]3CC[C@@]2(C)C=CC1=O,cell viability,[1],1.08 ± 0.15
same,cell viability,[2],1.06 ± 0.078
same,cell viability,[3],1.03 ± 0.043
same,TCF/Wnt firefly luciferase reporter signal,[4],0.968 ± 0.026
same,TCF/Wnt firefly luciferase reporter signal,[5],1.06 ± 0.12
CC(C)=CCC[C@]1(C)C=Cc2c(O)c3c(c(CC=C(C)C)c2O1)O[C@]12C(=C[C@@H]4C[C@H]1C(C)(C)O[C@@]2(C/C=C(/C)C(=O)O)C4=O)C3=O,cell viability,[1],0.965 ± 0.12
same,cell viability,[2],0.993 ± 0.053
same,cell viability,[3],1.09 ± 0.14
same,TCF/Wnt firefly luciferase reporter signal,[4],1.05 ± 0.095
same,TCF/Wnt firefly luciferase reporter signal,[5],1.09 ± 0.028
NC(=O)Cc1ccccc1 [Phenylacetamide],cell viability,[1],1.11 ± 0.071
same,cell viability,[2],1.005 ± 0.0071
same,cell viability,[3],1.01 ± 0.016
same,TCF/Wnt firefly luciferase reporter signal,[4],1.11 ± 0.14
same,TCF/Wnt firefly luciferase reporter signal,[5],1.11
C[C@]12CC[C@H](O)CC1=CC[C@@H]1[C@@H]2CC[C@]2(C)C(=O)CC[C@@H]12,cell viability,[1],1.04
same,cell viability,[2],1.15 ± 0.021
same,cell viability,[3],1.02 ± 0.021
same,TCF/Wnt firefly luciferase reporter signal,[4],1.04 ± 0.14
same,TCF/Wnt firefly luciferase reporter signal,[5],0.916 ± 0.026
NC(=O)CN1CCCC1=O,cell viability,[1],1.02 ± 0.051
same,cell viability,[2],1.01 ± 0.092
same,cell viability,[3],0.955 ± 0.024
same,TCF/Wnt firefly luciferase reporter signal,[4],0.925 ± 0.023
same,TCF/Wnt firefly luciferase reporter signal,[5],1.15 ± 0.05
CCCCCCCCCCCCCCCC[n+]1ccccc1,cell viability,[1],0.885 ± 0.07
same,cell viability,[2],0.797 ± 0.13
same,cell viability,[3],0.95 ± 0.028
same,TCF/Wnt firefly luciferase reporter signal,[4],0.773 ± 0.062
same,TCF/Wnt firefly luciferase reporter signal,[5],0.661 ± 0.073
C=C(C)[C@H]1Cc2c(ccc3c2O[C@@H]2COc4cc(OC)c(OC)cc4[C@@H]2C3=O)O1,cell viability,[1],0.851 ± 0.054
same,cell viability,[2],0.637 ± 0.11
same,cell viability,[3],1.01 ± 0.05
same,TCF/Wnt firefly luciferase reporter signal,[4],0.738 ± 0.04
same,TCF/Wnt firefly luciferase reporter signal,[5],0.753 ± 0.17
CC(C)=CCC[C@]1(C)C=Cc2c(O)c3c(c(CC=C(C)C)c2O1)O[C@]12C(=C[C@@H]4C[C@H]1C(C)(C)O[C@@]2(C/C=C(/C)C(N)=O)C4=O)C3=O,cell viability,[1],0.976 ± 0.049
same,cell viability,[2],0.9335 ± 0.00071
same,cell viability,[3],1.03 ± 0.021
same,TCF/Wnt firefly luciferase reporter signal,[4],0.947 ± 0.011
same,TCF/Wnt firefly luciferase reporter signal,[5],0.895 ± 0.1
CC(C)C[C@H]1C(=O)N2CCC[C@H]2[C@]2(O)O[C@](NC(=O)[C@@H]3C=C4c5cccc6[nH]c(Br)c(c56)C[C@H]4N(C)C3)(C(C)C)C(=O)N12,cell viability,[1],1.05 ± 0.014
same,cell viability,[2],0.974 ± 0.08
same,cell viability,[3],1.07 ± 0.014
same,TCF/Wnt firefly luciferase reporter signal,[4],0.985 ± 0.021
same,TCF/Wnt firefly luciferase reporter signal,[5],0.931 ± 0.052
